Measurements as given in PubChem BioAssay AID1851 (National Center for Advancing Translational Sciences (NCATS), 2009).
Where “and” joins values, the source holds several entries; their conditions need not be identical. Identical values can stand only once. About 5,700 (36%) of roughly 16,000 compounds were called active. About 24% were inconclusive and are not listed. The call rests on the fitted dose curve; in most records, active means well fitted curve in the direction sought with a large enough effect; inconclusive means small, poorly fitted or top-dose-only effect, or effect the other way; inactive means no such curve, though single readings can be large or run the other way. The list shows a part of the results.

biological target: Cytochrome P450 1A2 (Homo sapiens) (UniProt P05177); test: Cytochrome panel assay with activity outcomes; conditions: recombinant CYP, pro-luciferin dealkylation, luminescence, p450-cyp1a2; series mostly up to 57.1 µM
On the % scale 0 is the no-effect control and ±100 the full control effect.

Chain of Cytochrome P450 1A2 (Homo sapiens) (P05177 whole entry, looked up): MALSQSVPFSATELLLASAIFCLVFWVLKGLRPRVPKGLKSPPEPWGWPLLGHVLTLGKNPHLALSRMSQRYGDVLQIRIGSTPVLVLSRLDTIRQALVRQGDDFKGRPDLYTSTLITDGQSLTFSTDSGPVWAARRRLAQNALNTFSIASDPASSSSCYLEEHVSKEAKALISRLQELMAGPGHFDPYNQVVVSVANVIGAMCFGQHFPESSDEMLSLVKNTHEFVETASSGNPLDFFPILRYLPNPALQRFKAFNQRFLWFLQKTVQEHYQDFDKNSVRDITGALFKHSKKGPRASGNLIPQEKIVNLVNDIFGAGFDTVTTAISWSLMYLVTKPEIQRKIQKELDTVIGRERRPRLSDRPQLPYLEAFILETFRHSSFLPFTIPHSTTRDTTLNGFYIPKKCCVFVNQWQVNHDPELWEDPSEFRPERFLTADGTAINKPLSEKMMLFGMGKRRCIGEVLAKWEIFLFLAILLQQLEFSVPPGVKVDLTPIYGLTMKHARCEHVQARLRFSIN

| Compound | AC50 | activity, negative = inhibition |
| --- | --- | --- |
| CN1CCN(c2ncc3nc(CCc4ccccc4)c(=O)n(Cc4cccs4)c3n2)CC1 | 15.8 µM (active) |  |
| Cn1c(=O)c(-c2cccs2)nc2cncnc21 | 1.26 µM (active) |  |
| COc1ccc(Nc2nnc(-c3ccc(N4CCOCC4)c([N+](=O)[O-])c3)c3ccccc23)cc1 | inactive |  |
| O=C(NNC(=O)C1CC(c2cccnc2)=NO1)Nc1cccc(F)c1 (stereo not given) | 14.1 µM (active) |  |
| CC(=O)O[C@@H](C)C[N+](C)(C)C | inactive |  |
| CCOC(=O)c1c(C)nc2sc3c(=O)n(-c4ccc(OC)cc4)nnc3c2c1-c1ccc(OC)cc1 | inactive |  |
| COc1cc(CNC(=O)CCCC/C=C\C(C)C)ccc1O | 1.58 µM (active) and 3.16 µM (active) |  |
| CCCNC(=O)Cn1cnc2sc(C(=O)Nc3ccc4c(c3)OCO4)c(C)c2c1=O | inactive |  |
| CCOC(=O)N1N=C(c2ccccc2)CC1(O)C(F)(F)F (stereo not given) | 15.8 µM (active) |  |
| Cc1nc2cnc(N3CCNCC3)nc2n(Cc2ccc(F)cc2)c1=O | 12.6 µM (active) |  |
| COc1ccc(C(=O)/C=C2/c3ccccc3CC(C)(C)N2C)cc1 | 15.8 µM (active) |  |
| COc1cccc(-c2ccc3ncnc(NCc4ccc(OC)cc4OC)c3c2)c1 | 2.51 µM (active) |  |
| O=c1cnc2cnc(OCc3ccccc3)nc2n1Cc1ccc(F)cc1 | 12.6 µM (active) |  |
| Cc1ccc(NC(=S)NCCN2CCOCC2)cc1C | inactive |  |
| Cc1ccc(C(C(=O)NCc2ccco2)N(C(=O)CNC(=O)c2cccs2)c2ccc(C)cc2C)cc1 (stereo not given) | inactive |  |
| CC(C)c1nnc(NC(=O)c2sc3ccccc3c2Cl)s1 | 10 µM (active) |  |
| COCCCNC(=O)c1c(NC(=O)c2cccs2)sc2c1CCCC2 | 0.251 µM (active) |  |
| Cc1cc(C2C(C#N)=C(N)Oc3n[nH]c(C)c32)c(C)s1 (stereo not given) | 15.8 µM (active) |  |
| N[C@@H](Cc1c[nH]c2ccccc12)C(=O)O | inactive |  |
| Cc1ccc(Nc2c([N+](=O)[O-])ccc3c2=NC2(CCCCC2)N=3)cc1 | 15.8 µM (active) |  |
| CN1CCC2(CC1)CCN(C(=O)c1cc(C(F)(F)F)cc(C(F)(F)F)c1)CC2 | inactive |  |
| Cc1cc(Cl)ccc1OCC(=O)NCc1ccncc1 | 1.12 µM (active) |  |
| C=C(Br)CN(C)CC(=C)Br |  | -4.98% [at 11.4 µM] (inactive) |
| NC(=O)C1=CN([C@@H]2O[C@@H](COP(=O)(O)OP(=O)(O)OC[C@@H]3O[C@H](n4cnc5c(N)ncnc54)[C@@H](OP(=O)(O)O)[C@@H]3O)[C@H](O)[C@@H]2O)C=CC1 | inactive |  |
| O=c1c2ccccc2nc2n1CCC2 | 6.31 µM (active) |  |

| Compound | AC50 | activity, negative = inhibition |
| --- | --- | --- |
| Cc1noc(C)c1-c1cncnc1NC1CC1 | inactive |  |
| CCc1c(O)nc(SCC(=O)NC(C)(C)C)n(-c2ccccc2)c1=O | inactive |  |
| N[C@H](C(=O)O)c1ccc(C(=O)O)c(O)c1 | inactive |  |
| C#CCCCO/N=C1/C[C@@H](O)[C@@H](O)[C@@H]2[C@@H]3C(=O)N(Cc4ccccc4)C(=O)[C@H]3CC[C@H]12 |  | 0.662% [at 11.4 µM] (inactive) |
| Cc1ccc(C(=O)c2ccc(CC(=O)O)n2C)cc1 | inactive |  |
| O=C(Nc1nccs1)C1Cc2ccccc2CN1S(=O)(=O)c1ccc(F)cc1 (stereo not given) | 2.24 µM (active) |  |
| COc1cc2c(cc1NC(=O)Nc1ccccc1)oc1ccccc12 | 2 µM (active) |  |
| Cc1c2cnccc2c(C)c2c1c1ccccc1n2CCOC(=O)c1ccccc1 | 0.0794 µM (active) |  |
| COc1ccc(OCCn2c(C)c(/C=N/n3cnnc3)c3ccccc32)cc1 | 0.398 µM (active) |  |
| O=C(Nc1cccc(-c2cnc3ccccc3n2)c1)c1ccc(Cl)cc1 | 1.12 µM (active) |  |
| O=C(O)c1ccccc1C(=O)Nc1ccc(S(=O)(=O)Nc2nccs2)cc1 |  | -0.159% [at 25.6 µM] (inactive) |
| CC1=C(C#N)C(Nc2ccc(Cl)cn2)(C(F)(F)F)C(=O)N1 (stereo not given) | inactive |  |
| O=C(Oc1ccc2ccccc2c1Br)N1CCCCCC1 | 4.47 µM (active) |  |
| O=C(NNS(=O)(=O)c1ccc(Cl)cc1)c1cnn(-c2ccccc2)c1-n1cccc1 | 17.8 µM (active) |  |
| CC(=O)Nc1ccc(N2C(=O)CSC2c2c(F)cccc2Cl)cc1 (stereo not given) | inactive |  |
| COc1cccc(C(=O)N(Cc2ccccc2)Cc2cc3cc4c(cc3[nH]c2=O)OCCO4)c1 | 14.1 µM (active) |  |
| COC(=O)c1c(-c2cc(OC)c(OC)c(OC)c2)c2ccnc(OCc3ncccn3)c2c(=O)n1Cc1ccnc(C)c1 | inactive |  |
| CN1CCN(c2nc(-c3ccccc3)cc(C(F)(F)F)n2)CC1 | 1.12 µM (active) |  |
| CCNc1ncc2nc(-c3cc(F)cc(F)c3)c(=O)n(CCOC)c2n1 | 3.16 µM (active) |  |
| Oc1ccc([C@@H]2CNCCc3c2cc(O)c(O)c3Cl)cc1 | inactive |  |
| O=C(Nc1ccc(F)cc1Cl)c1ccc2c(=O)n3c(nc2c1)CCCCC3 | 5.01 µM (active) |  |
| COc1ccc(OC)c2[nH]c(=O)c(CCNC(=O)c3ccc(S(=O)(=O)N4CCCC4)cc3)cc12 | inactive |  |
| COc1ccccc1NC(=S)NNC(=O)c1c(Cl)c(C)nn1C | inactive |  |
| CCc1ccc(OCC(=O)Nc2ccc(-c3nc4ccccc4o3)c(O)c2)cc1 | inactive |  |
| Cc1nc2cncnc2n(Cc2ccccc2)c1=O | 12.6 µM (active) |  |

| Compound | AC50 | activity, negative = inhibition |
| --- | --- | --- |
| O=C(Nc1ccc(F)cc1)c1ccc(-n2ccnc2)nc1 | 0.501 µM (active) |  |
| COc1cc(C)ccc1OCCOc1cc(C)ccc1Cl | inactive |  |
| CCN(CC)c1cc(C)c2cc(NC(=O)CNC(C)=O)ccc2n1 | inactive |  |
| c1ccc2c(CSCCc3ccncc3)cccc2c1 | 0.178 µM (active) |  |
| Fc1ccc(Nc2ncnc3ccc(-c4ccoc4)cc23)cc1 | 1 µM (active) |  |
| CC(C)=C1C(=O)C(c2ccccc2)=C2CN3C(=O)N(CCc4ccccc4)C(=O)[C@]3(Cc3ccccc3)[C@H]21 | inactive |  |
| CN(C)CCO[C@](C)(c1ccccc1)c1ccccn1 | inactive |  |
| CSc1ccc(NC(=O)NCCN2CCc3ccccc3C2)cc1 | 14.1 µM (active) |  |
| CCCNC(=O)OC[C@@H]1O[C@H](CCO/N=C(\C)CCN2CCCc3nc(C)c(C)cc32)C=C[C@@H]1Oc1ccc(OC)cc1 |  | 0.587% [at 11.4 µM] (inactive) |
| Cc1c(Cl)cccc1NC(=O)C[C@H]1Sc2ccccc2NC1=O |  | -23.2% [at 2.29 µM] (inactive) |
| Cc1cc2nc(C)n(CCCN)c2cc1C | 12.6 µM (active) |  |
| COCC(=O)N1CCC[C@@]2(CCN(Cc3ccccc3)C2)C1 | inactive |  |
| Cc1cc(C)n(C(=O)c2cc3c(s2)CCCC3)n1 | 0.282 µM (active) |  |
| Cc1nc2ccccn2c1C(=O)N/N=C/c1ccccc1[N+](=O)[O-] | 15.8 µM (active) |  |
| CCCCn1c(NCc2ccccc2NS(=O)(=O)c2ccc(C)cc2)nc2ccccc21 | inactive |  |
| CCCC(=O)N1c2ccccc2C(N(C(C)=O)c2ccccc2)CC1C (stereo not given) | inactive |  |
| COc1ccccc1C1=NOC(COC(=O)c2ccc3ccccc3n2)C1 (stereo not given) | 14.1 µM (active) |  |
| CCCn1nc2cc(C(=O)NCCCCc3ccccc3)ccc2c1OCC | inactive |  |
| CC(=O)Nc1ccc2c(c1)OCCO2 | 10 µM (active) |  |
| Cc1cc(C)cc(N(CC(=O)NCCSc2ccccn2)S(=O)(=O)c2ccccc2)c1 | inactive |  |
| Cc1ccc(CCN2CC(C(=O)NCCN3CCCCCC3)CC2=O)cc1 (stereo not given) | inactive |  |
| COc1ccc(NC(=O)N2CC[C@@]3(CCCN(C(=O)c4cnccn4)C3)C2)cc1 | inactive |  |
| CC(=O)OC[C@H]1O[C@@H](O/N=C(\C)CCN2CCCCc3nc(C)c(C)cc32)[C@H](OC(C)=O)[C@@H](OC(C)=O)[C@H]1OC(C)=O |  | -3.61% [at 11.4 µM] (inactive) |
| O=C(c1csnn1)N1CCC[C@@]2(CCN(c3ccncc3)C2)C1 | inactive |  |
| c1ccc(C(CCN2CC3CCC(CC3)C2)c2ccccc2)cc1 |  | 9.33% [at 11.4 µM] (inactive) |

| Compound | AC50 | activity, negative = inhibition |
| --- | --- | --- |
| Cc1ccnc2nc(C(=O)OCC(=O)Nc3ccc4c(c3)OC(F)(F)O4)nn12 | 8.91 µM (active) |  |
| Cn1c(=O)[nH]c(=O)c2c1nc(NCCCO)n2CCCc1ccccc1 | inactive |  |
| Cc1ccc(-n2nc(C)c3c2OC(N)=C(C#N)C3c2ccco2)cc1 (stereo not given) | 8.91 µM (active) |  |
| CS(=O)(=O)Nc1cccc(-c2cncnc2-n2ccnc2)c1 | 15.8 µM (active) |  |
| COc1ccc(CNc2nc(-c3ccccc3CN(C)C)nc3ccccc23)c(OC)c1 | 10 µM (active) |  |
| COc1ccccc1N/C(=N/S(=O)(=O)c1ccc(C)cc1)c1ccc(Cl)cc1 | inactive |  |
| CNc1cc(OC)c(C(=O)N[C@@H]2CCN(Cc3ccccc3)[C@H]2C)cc1Cl | 31.6 µM (active) |  |
| COc1ccccc1CCn1c(=O)c(-c2ccc(F)cc2)nc2cncnc21 | 1 µM (active) |  |
| COc1ccc(C(=O)Nc2ccc(Cl)cn2)cc1Cl | 0.631 µM (active) |  |
| O=C(NC1CCCCC1)C(c1ccccc1)N1CCOCC1 (stereo not given) | inactive |  |
| Cc1sc2ccccc2[n+]1CCC(C)S(=O)(=O)[O-] (stereo not given) | inactive |  |
| Cc1noc(C)c1C(=O)N1CCC2(CCCN(Cc3ccc(C#N)cc3)C2)CC1 | inactive |  |
| COc1ccc(S(=O)(=O)N2CCc3ccccc3C2)cc1OC | inactive |  |
| CC(=O)OCC1=C(C(=O)O)N2C(=O)[C@@H](NC(=O)CSc3ccncc3)[C@@H]2SC1 | inactive |  |
| Cc1ccc(S(=O)(=O)N[C@H](C(=O)N2CCC(C(=O)NCC(=O)O)CC2)C(C)C)cc1 | inactive |  |
| CN1CCC(=C2c3ccccc3CCc3sccc32)CC1 | inactive |  |
| CCN(CC)C(=S)SSC(=S)N(CC)CC | 6.31 µM (active) and 1.58 µM (active) |  |
| O=C(Nc1ccc2ccccc2c1)[C@H]1C[C@@H]1[C@H](NP(=O)(c1ccccc1)c1ccccc1)c1ccccc1 | 10 µM (active) |  |
| CNC(=O)c1c(I)c(C(=O)NCC(=O)Nc2c(I)c(C(=O)O)c(I)c(C(=O)NCCO)c2I)c(I)c(N(C)C(C)=O)c1I | inactive |  |
| COc1ccc(O[C@H]2C=C[C@@H](c3ccccc3)O[C@H]2CO/N=C(/C)CCC(=O)OC[C@@H]2O[C@H](C#Cc3ccccc3)C=C[C@@H]2Oc2ccc(C)cc2)cc1 |  | -5.99% [at 11.4 µM] (inactive) |
| Cc1c(NC(=O)CSc2nnc3c4ccccc4n(CCc4ccccc4)c3n2)c(=O)n(-c2ccccc2)n1C | inactive |  |
| COc1ccc(N(C(=O)Cn2nnc3ccccc32)C2(C(=O)NC3CCCC3)CCCCC2)cc1 | inactive |  |
| NCC[C@H](O)C(=O)N[C@H]1C[C@@H](N)[C@@H](O[C@H]2O[C@@H](CN)[C@@H](O)[C@@H](O)[C@@H]2O)[C@@H](O)[C@@H]1O[C@H]1O[C@@H](CO)[C@@H](O)[C@@H](N)[C@@H]1O |  | -4.21% [at 25.6 µM] (inactive) |
| C/C(CCN1CCCCc2nc(C)c(C)cc21)=N\O[C@@H](C)CN1CCCc2nc(C)c(C)cc21 |  | -40.3% [at 11.4 µM] (inactive) |
| COCCNC(=O)c1onc(CSc2ccc(Cl)cc2)c1C(=O)O | inactive |  |
